Consider seven molecules from PubChem BioAssay (NCI).

A short description of assay [1]: NCI Yeast Anticancer Drug Screen. Data for the rad50 strain (AID 155).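 Note: 0% = growth of vehicle-only cultures of the same strain.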 Particulars: S. cerevisiae rad50 strain growth inhibition, stronger effect = higher value. The method in brief: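 Yeast carrying a defined DNA repair defect were exposed to test compounds, and growth was compared with vehicle-treated controls to give percent inhibition.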
A short description of assay [2]: NCI Yeast Anticancer Drug Screen. Data for the mec2-1 strain (AID 157). Particulars: S. cerevisiae mec2-1 strain, stronger effect = higher value. In outline:
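Growth inhibition is read against vehicle-treated controls after compound exposure of the mec2-1 yeast strain, which is defective in DNA damage repair or cell cycle control.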

Assay [3] can be described thus: NCI Yeast Anticancer Drug Screen. Data for the sgs1 mgt1 strain (AID 161).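 Note: 0% = growth of cultures given vehicle only.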 Particulars: S. cerevisiae sgs1 mgt1 strain, stronger effect = higher value. In outline: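 Compounds are added to genetically altered yeast, and growth is compared with cultures given vehicle alone to give percent inhibition.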
Assay [4] in a line: NCI Yeast Anticancer Drug Screen. Data for the cln2 rad14 strain (AID 165).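 Note: 0% = growth equal to vehicle treated cultures.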 The settings on record: S. cerevisiae cln2 rad14 strain, stronger effect = higher value. The method in brief: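 Growth inhibition, relative to vehicle-treated controls, is the read-out. The test organism is a yeast strain with defined genetic alterations, cln2 rad14.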
Assay [5] can be described thus: NCI Yeast Anticancer Drug Screen. Data for the bub3 strain (AID 167). Particulars: S. cerevisiae bub3 mutant strain, stronger effect = higher value. In outline: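 Compounds were applied to a genetically altered yeast strain carrying a cell-cycle control defect. Growth inhibition was scored against vehicle-treated controls.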
The nature of assay [6]: NCI Yeast Anticancer Drug Screen. Data for the mlh1 rad18 strain (AID 175). The settings on record: S. cerevisiae mlh1 rad18 strain growth inhibition, stronger effect = higher value. The method in brief:
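Cells of a genetically altered yeast strain, deficient in DNA damage repair, were treated with compound. Their growth was then compared with that of vehicle-treated cultures to give inhibition.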

Where [7] appears, read: at 5.0 µM (retest, dose inferred, filed as 0.5).
[8] abbreviates: at 50.0 µM (retest, dose inferred, filed as 5.0).

Compounds without any hit were thinned out: in the full panel of roughly 79,000, 15% have a hit. Unmarked numbers belong to inactive results. Active and inactive are the calls of the source. Cut-off read from the data, not from the text of the source: active = growth inhibition above about 70%; inactive = the rest.

Turning to `O=C1CCCC/C1=C/c1ccc(Cl)cc1`, the growth inhibition in assay [1] (setting [7]) is -151%; in assay [1] (setting [8]), 35%; in assay [1] (at 50.0 µM) it was 87.3% (active); in assay [2] (setting [7]) it was -49%; in assay [2] (setting [8]), -13%; in assay [2] (at 50.0 µM) it was 81.2% (active). Moreover, the growth inhibition in assay [3] (setting [7]) is -64%; in assay [3] (setting [8]) it was 35%; in assay [3] (at 50.0 µM) it was 82% (active); in assay [4] (setting [7]), -57%; in assay [4] (setting [8]) it was -37%; in assay [4] (at 50.0 µM) it was 33%. For the same molecule, the growth inhibition in assay [5] (setting [7]) was -64%; in assay [5] (setting [8]) it was 27%; in assay [5] (at 50.0 µM), 73.7% (active); in assay [6] (setting [7]), -229%; in assay [6] (setting [8]) it was 36%; in assay [6] (at 50.0 µM), 90.8% (active).

For the molecule `CC(C)C(=O)c1ccc2ccccc2c1O`, the growth inhibition in assay [1] (setting [7]) is -1%; in assay [1] (setting [8]), 1%; in assay [1] (at 50.0 µM), 21.4%; in assay [2] (setting [7]), 2%; in assay [2] (setting [8]) it was -1%; in assay [2] (at 50.0 µM), -9.8%. Also, the growth inhibition in assay [3] (setting [7]) is -13%; in assay [3] (setting [8]) it was -8%; in assay [3] (at 50.0 µM), 4.35%; in assay [4] (setting [7]), 3%; in assay [4] (setting [8]), 0%; in assay [4] (at 50.0 µM) it was 12.2%. The growth inhibition in assay [5] (setting [7]) was 5%; in assay [5] (setting [8]) it was 6%; in assay [5] (at 50.0 µM), 0.5%; in assay [6] (setting [7]), -1%; in assay [6] (setting [8]), 1%; in assay [6] (at 50.0 µM), 1.05%.

With `COc1cc(-c2oc(C=Nc3ccccc3)c([N+](=O)[O-])c2-c2ccc(O)c(OC)c2)ccc1O`, the growth inhibition in assay [1] (setting [7]) was 22%; in assay [1] (setting [8]), 32%; in assay [1] (at 50.0 µM), 34.1%; in assay [2] (setting [7]), 19%; in assay [2] (setting [8]) it was 38%; in assay [2] (at 50.0 µM), -7.5%. Moreover, the growth inhibition in assay [3] (setting [7]) was -14%; in assay [3] (setting [8]), 74% (active); in assay [3] (at 50.0 µM), 31.4%; in assay [4] (setting [7]) it was 7%; in assay [4] (setting [8]), 74% (active); in assay [4] (at 50.0 µM) it was -18.1%. The growth inhibition is 5% in assay [5] (setting [7]); 91% (active) in assay [5] (setting [8]); -16.8% in assay [5] (at 50.0 µM); 25% in assay [6] (setting [7]); 61% in assay [6] (setting [8]); 1.65% in assay [6] (at 50.0 µM).

Take `Cc1cc(O)c(/C=N/C(=S)Nc2ccc(S(N)(=O)=O)cc2)c(=O)o1`: the growth inhibition in assay [1] (setting [7]) is 17%; in assay [1] (setting [8]) it was 42%; in assay [1] (at 50.0 µM), -24.4%; in assay [2] (setting [7]), 13%; in assay [2] (setting [8]), 32%; in assay [2] (at 50.0 µM) it was 4.9%. The growth inhibition was 19% in assay [3] (setting [7]); 57% in assay [3] (setting [8]); -10.2% in assay [3] (at 50.0 µM); 8% in assay [4] (setting [7]); 39% in assay [4] (setting [8]); -6.55% in assay [4] (at 50.0 µM). In addition, the growth inhibition in assay [5] (setting [7]) was 31%; in assay [5] (setting [8]) it was 56%; in assay [5] (at 50.0 µM), 1.45%; in assay [6] (setting [7]), 9%; in assay [6] (setting [8]), 44%; in assay [6] (at 50.0 µM), -33.1%.

`O=c1c(Cl)nsnc1Cl`: the growth inhibition in assay [1] (setting [7]) was 100% (active); in assay [1] (setting [8]) it was 100% (active); in assay [1] (at 50.0 µM) it was 99.6% (active); in assay [2] (setting [7]), 100% (active); in assay [2] (setting [8]), 100% (active); in assay [2] (at 50.0 µM), 99.7% (active). For the same molecule, the growth inhibition in assay [3] (setting [7]) is 100% (active); in assay [3] (setting [8]) it was 100% (active); in assay [3] (at 50.0 µM), 99.6% (active); in assay [4] (setting [7]), 99% (active); in assay [4] (setting [8]), 100% (active); in assay [4] (at 50.0 µM), 98% (active). In addition, the growth inhibition in assay [5] (setting [7]) was 100% (active); in assay [5] (setting [8]), 100% (active); in assay [5] (at 50.0 µM), 99.7% (active); in assay [6] (setting [7]) it was 99% (active); in assay [6] (setting [8]) it was 100% (active); in assay [6] (at 50.0 µM), 99.4% (active).

`C=C(Br)CN1CCC2(c3ccccc3)C(O)C([Se]c3ccccc3)CCC12` (stereo unspecified): the growth inhibition was 85% (active) in assay [1] (setting [7]); 85% (active) in assay [1] (setting [8]); 83.1% (active) in assay [1] (at 50.0 µM); 78% (active) in assay [2] (setting [7]); 78% (active) in assay [2] (setting [8]); 84% (active) in assay [2] (at 50.0 µM). Also, the growth inhibition in assay [3] (setting [7]) was 81% (active); in assay [3] (setting [8]) it was 81% (active); in assay [3] (at 50.0 µM) it was 78% (active); in assay [4] (setting [7]), 80% (active); in assay [4] (setting [8]) it was 80% (active); in assay [4] (at 50.0 µM), 83.3% (active). The growth inhibition is 84% (active) in assay [5] (setting [7]); 84% (active) in assay [5] (setting [8]); 84.8% (active) in assay [5] (at 50.0 µM); 89% (active) in assay [6] (setting [7]); 89% (active) in assay [6] (setting [8]); 82.8% (active) in assay [6] (at 50.0 µM).

Consider `COc1cc2cc[n+]3c4ccc([N+](=O)[O-])cc4ccc3c2cc1OC`, for which the growth inhibition in assay [1] (setting [7]) was 73% (active); in assay [1] (setting [8]) it was 81% (active); in assay [1] (at 50.0 µM) it was 44.8%; in assay [2] (setting [7]) it was 14%; in assay [2] (setting [8]) it was 73% (active); in assay [2] (at 50.0 µM) it was 55.5%. Also, the growth inhibition in assay [3] (setting [7]) was 42%; in assay [3] (setting [8]) it was 80% (active); in assay [3] (at 50.0 µM) it was 70% (active); in assay [4] (setting [7]), 31%; in assay [4] (setting [8]) it was 71% (active); in assay [4] (at 50.0 µM), 68.3%. Further, the growth inhibition in assay [5] (setting [7]) is 43%; in assay [5] (setting [8]), 81% (active); in assay [5] (at 50.0 µM), 57.7%; in assay [6] (setting [7]) it was 66%; in assay [6] (setting [8]), 69%; in assay [6] (at 50.0 µM), 46%.
